Results published in PubChem BioAssay (EPA / NIEHS).
Results filed as inconclusive are left out. Calls of active or inactive are those of the source. How the source made its calls: active means hit-call score of the fitted dose curve at least 0.9, where 1 is the maximum; inconclusive means response in the unintended direction; inactive means score below 0.9.

Experiment: ATG_Hpa5_TRANS: Attagene TRANS-FACTORIAL HepG2 Assay for human GAL4-Hpa5 Hepatocyte Transcription Factor Basal Promoter (AID 2282975);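 further: hits are increases in reporter mRNA over DMSO baseline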
Conditions: HepG2 Attagene GAL4-Hpa5 transcription reporter
Description: ATG_TRANS is a cell-based, multiplexed-readout assay that uses HepG2, a human liver cell line, with measurements taken at 24 hours after chemical dosing in a 24-well plate.ATG_Hpa5_TRANS is one of 30 assay component(s) measured or calculated from the ATG_TRANS assay. It is designed to make measurements of mRNA induction, a form of inducible reporter, as detected with fluorescence intensity signals by Reverse transcription polymerase chain reaction (RT-PCR) and Capillary electrophoresis technology.Data from the assay component ATG_Hpa5_TRANS was analyzed into 1 assay endpoint. This assay endpoint, ATG_Hpa5_TRANS, was analyzed in the positive analysis fitting direction relative to DMSO as the negative control and baseline of activity. Using a type of inducible reporter, measures of mRNA for gain-of-signal activity can be used to understand the background control at the transcription factor-level as they relate to the gene . Furthermore, this assay endpoint can be referred to as a secondary readout, because this assay has produced multiple assay endpoints where this one serves a background control function. To generalize the intended target to other relatable targets, this assay endpoint is annotated to the background measurement intended target family, where the subfamily is internal marker.
Human liver HepG2 cells are transiently transfected with multiple reporter transcription units (MRTUs) in 6-well plates using FuGene 6 reagent (Roche; 3 ml FuGene/1 mg DNA). The MRTU constructs are regulated by a cis-regulating element (promoter). […] A major difference between the CIS and TRANS system is that in CIS activities of endogenous TFs are measured, whereas the TRANS assay evaluates changes in activities of exogenous, chimeric NR-Gal4 proteins. […] At the end of 24 hour incubation, total RNA was isolated using TriZol reagent (Invitrogen). The isolated RNA is then reverse-transcribed using oligo(dT) primer and Mo-MLV reverse transcriptase (Invitrogen) with DNAse I (Ambion) treatment for 30 min. The one-tenth of the produced cDNA was amplified by PCR using Taq DNA polymerase (Invitrogen) and two reporter sequence-specific primers. The PCR products were fluorescently labeled by primer extension with 6-arboxyfluorescein (6-FAM) 5'-labeled reporter sequence-specific primer (2 min at 95 C, 20 s at 68 C and 10 min at 72 C) and these products were digested with 5U of HpaI (New England Biolabs) for 2h at 37 C. The fragments were purified using Qiaquick PCR columns (Qiagen), analyzed on an ABI 3130xL genetic analyzer (Applied Biosystems) with peak positions identified by using a set of X-rhodamine (ROX)-labeled MapMarker1000 molecular weight standards (BioVentures). The raw capillary electrophoresis data was processed using Attagraph software (Attagene).

Row | SMILES | outcome
1 | COCC(=O)N(c1c(C)cccc1C)C(C)C(=O)OC (stereo not given) | inactive
2 | CC1(C)C(C=C(Cl)Cl)C1C(=O)OC(C#N)c1cccc(Oc2ccccc2)c1 (stereo not given) | inactive
3 | COP(=S)(OC)SCn1nnc2ccccc2c1=O | inactive
4 | CCOC(=O)C(C)OC(=O)c1cc(Oc2ccc(C(F)(F)F)cc2Cl)ccc1[N+](=O)[O-] (stereo not given) | inactive
5 | COc1cc(OC)nc(NC(=O)NS(=O)(=O)c2ncccc2OCC(F)(F)F)n1 | inactive
6 | CCSC(=O)N1CCCCCC1 | inactive
7 | N#CN=C1SCCN1Cc1ccc(Cl)nc1 | inactive
8 | CCN(CC)C(=O)C(C)Oc1cccc2ccccc12 (stereo not given) | inactive
9 | CS(=O)(=O)c1cc(C(F)(F)F)ccc1C(=O)c1cnoc1C1CC1 | inactive
10 | COP(=O)(OC)O/C(C)=C/C(=O)N(C)C | inactive
11 | COc1cc(Cl)c(OC)cc1Cl | inactive
12 | CC(C)=CC1C(C(=O)OCc2coc(Cc3ccccc3)c2)C1(C)C (stereo not given) | inactive
13 | CC(C)C1(C)N=C(c2ncccc2C(=O)O)NC1=O (stereo not given) | inactive
14 | COCc1cnc(C2=NC(C)(C(C)C)C(=O)N2)c(C(=O)O)c1 (stereo not given) | inactive
15 | Cc1c(COC(=O)[C@@H]2[C@H](/C=C(\Cl)C(F)(F)F)C2(C)C)cccc1-c1ccccc1 | inactive
16 | CC(C)(C)C(=O)C(Oc1ccc(Cl)cc1)n1cncn1 (stereo not given) | inactive
17 | CSC(=O)c1c(C(F)F)nc(C(F)(F)F)c(C(=O)SC)c1CC(C)C | inactive
18 | CCOc1nc(F)cc2nc(S(=O)(=O)Nc3c(Cl)cccc3Cl)nn12 | inactive
19 | CCCCC(C#N)(Cn1cncn1)c1ccc(Cl)cc1 (stereo not given) | inactive
20 | N#Cc1c(Cl)cccc1Cl | inactive

Row | SMILES | outcome
21 | CCCN(CC)CC1COC2(CCC(C(C)(C)C)CC2)O1 (stereo not given) | inactive
22 | CC(C)Oc1cccc(NC(=O)c2ccccc2C(F)(F)F)c1 | inactive
23 | O=c1n(Cl)c(=O)n(Cl)c(=O)n1Cl | inactive
24 | Cc1cc(C)nc(Nc2ccccc2)n1 | inactive
25 | CC(C)N1C(=O)c2ccccc2NS1(=O)=O | inactive
26 | CN=C=S | inactive
27 | Cc1nc(N(C)C)nc(OC(=O)N(C)C)c1C | inactive
28 | CC1(C)C(C(=O)OC(C#N)c2cccc(Oc3ccccc3)c2)C1(C)C (stereo not given) | inactive
29 | COC(=O)c1c(C(F)F)nc(C(F)(F)F)c(C2=NCCS2)c1CC(C)C | inactive
30 | CS(=O)(=O)c1ccc(C(=O)C2C(=O)CCCC2=O)c([N+](=O)[O-])c1 | inactive
31 | C=C(C)CN(CC)c1c([N+](=O)[O-])cc(C(F)(F)F)cc1[N+](=O)[O-] | inactive
32 | CNC(=O)N(C)c1nnc(C(C)(C)C)s1 | inactive
33 | CCOP(=S)(OCC)Oc1nc(Cl)n(C(C)C)n1 | inactive
34 | Clc1cccc(C(Cl)(Cl)Cl)n1 | inactive
35 | CCOP(=O)(OCC)Oc1nc(Cl)c(Cl)cc1Cl | inactive
36 | CC(C)NC(=O)N1CC(=O)N(c2cc(Cl)cc(Cl)c2)C1=O | inactive
37 | CC(C)Nc1nc(Cl)nc(NC(C)C)n1 | inactive
38 | Nc1c(Cl)c(Cl)nc(C(=O)O)c1Cl | inactive
39 | N#Cc1c[nH]cc1-c1cccc2c1OC(F)(F)O2 | inactive
40 | CCCC(=NOCC)C1=C(O)CC(CC(C)SCC)CC1=O (stereo not given) | inactive
